Test [1] is described as follows: qHTS assay to identify small molecule antagonists of the glucocorticoid receptor (GR) signaling pathway - cell viability counter screen (AID 720693). Also: nearly all actives have a fitted effect of over 55% in size.
The nature of test [2]: qHTS assay for identifying genotoxic compounds that show differential cytotoxicity against isogenic chicken DT40 cell lines with known DNA damage response pathways - wild type cell line (AID 743012). Also: nearly all actives have a fitted effect of over 60% in size. Also: potency is read from the fitted curve at half-maximal effect. The procedure, abridged: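 Cytotoxicity in repair-proficient parental chicken DT40 cells serves as the comparator for Rad54/Ku70- and Rev3-deficient lines. Cells were exposed to compounds for 40 h at 37 C/5% CO2, and ATP-based luminescence (CellTiter-Glo) measured viability.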

Test [3] can be described thus: qHTS assay for identifying genotoxic compounds that show differential cytotoxicity against isogenic chicken DT40 cell lines with known DNA damage response pathways - Rev3 mutant cell line (AID 743014). Also: nearly all actives have a fitted effect of over 55% in size. Also: potency is read from the fitted curve at half-maximal effect.
Test [4] in a line: qHTS assay for identifying genotoxic compounds that show differential cytotoxicity against isogenic chicken DT40 cell lines with known DNA damage response pathways - Rad54/Ku70 mutant cell line (AID 743015). Also: nearly all actives have a fitted effect of over 60% in size. Also: potency is read from the fitted curve at half-maximal effect.
Test [5] in a line: qHTS assay to identify small molecule antagonists of the androgen receptor (AR) signaling pathway - cell viability counter screen (AID 743033; also: nearly all actives have a fitted effect of over 45% in size).
The nature of test [6]: qHTS assay to identify small molecule antagonists of the androgen receptor (AR) signaling pathway using the MDA cell line - cell viability counter screen (AID 743041; also: nearly all actives have a fitted effect of over 45% in size; also: potency is read from the fitted curve at half-maximal effect). The procedure, abridged:
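Cytotoxicity counter screen: MDA-kb2 AR-luc cells, compound + R1881, 16 h, 37C, 0% CO2; CellTiter-Fluor added at 15.5 h, fluorescence read after 30 min.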

For test [7], the target named is Androgen receptor (Homo sapiens) (UniProt P10275). The experiment in a line: qHTS assay to identify small molecule agonists of the androgen receptor (AR) signaling pathway using the MDA cell line (AID 743040; also: potency is read from the fitted curve at half-maximal effect; nearly all actives have a fitted effect of over 20% in size). In outline:
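Luciferase read-out, ONE-Glo, 30 min RT. Cells: MDA-kb2 AR-luc, MMTV promoter with AR and GR response elements. Compound exposure 16 h, 37C, 0% CO2, after 5 h pre-incubation. qHTS agonist mode.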

For test [8] the target is unchanged. The experiment in a line: qHTS assay to identify small molecule antagonists of the androgen receptor (AR) signaling pathway using the MDA cell line (AID 743042; also: nearly all actives have a fitted effect of over 55% in size). In outline:
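MDA-kb2 breast carcinoma cells carrying MMTV-luciferase (AR/GR responsive) were co-treated with compounds and the agonist R1881 for 16 h at 37C. Inhibition read as ONE-Glo luminescence; CellTiter-Fluor fluorescence measured in parallel for cytotoxicity.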

The target is the same in test [9]. Description: qHTS assay to identify small molecule antagonists of the androgen receptor (AR) signaling pathway (AID 743035; active = well fitted inhibition curve with a large enough effect in the signal ratio in the repeat runs, not every such curve was filed as active; the % refers to the signal ratio). In outline: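 Steps: seed AR-UAS-bla GripTite HEK293 cells, incubate 4 h at 37C; pin in test compound, then add agonist R1881; incubate 16 h at 37C; add LiveBLAzer B/G FRET substrate, 2 h at room temperature; read fluorescence.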
Test [10] shares this target. The experiment in a line: qHTS assay to identify small molecule agonists of the androgen receptor (AR) signaling pathway (AID 743036; active = well fitted activation curve with a large enough effect in the signal ratio in the repeat runs, with a control signal flat, not every such curve was filed as active; the % refers to the signal ratio). The procedure, abridged: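 AR-UAS-bla HEK293 cells, plated 4 h before dosing, were treated with compound for 16 h at 37C. beta-Lactamase reporter read after 2 h with LiveBLAzer B/G FRET substrate at room temperature.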

SMILES strings stand for the structures. “And” between values parts separate entries of the source, which are not always exact repeats. Identical values can stand only once. Inconclusive results are not listed. A structure can be active in one record and inactive in another. The source made the active and inactive calls. Unless noted, calls follow the shape of the dose curve; as a rule, active = well fitted curve in the direction sought with a large enough effect in the repeat runs; inconclusive = weak or mixed curves; inactive = no such curve, though single readings can be large; an effect the other way counts as inactive or inconclusive.

Sequence of Androgen receptor (Homo sapiens) (P10275 whole entry, looked up): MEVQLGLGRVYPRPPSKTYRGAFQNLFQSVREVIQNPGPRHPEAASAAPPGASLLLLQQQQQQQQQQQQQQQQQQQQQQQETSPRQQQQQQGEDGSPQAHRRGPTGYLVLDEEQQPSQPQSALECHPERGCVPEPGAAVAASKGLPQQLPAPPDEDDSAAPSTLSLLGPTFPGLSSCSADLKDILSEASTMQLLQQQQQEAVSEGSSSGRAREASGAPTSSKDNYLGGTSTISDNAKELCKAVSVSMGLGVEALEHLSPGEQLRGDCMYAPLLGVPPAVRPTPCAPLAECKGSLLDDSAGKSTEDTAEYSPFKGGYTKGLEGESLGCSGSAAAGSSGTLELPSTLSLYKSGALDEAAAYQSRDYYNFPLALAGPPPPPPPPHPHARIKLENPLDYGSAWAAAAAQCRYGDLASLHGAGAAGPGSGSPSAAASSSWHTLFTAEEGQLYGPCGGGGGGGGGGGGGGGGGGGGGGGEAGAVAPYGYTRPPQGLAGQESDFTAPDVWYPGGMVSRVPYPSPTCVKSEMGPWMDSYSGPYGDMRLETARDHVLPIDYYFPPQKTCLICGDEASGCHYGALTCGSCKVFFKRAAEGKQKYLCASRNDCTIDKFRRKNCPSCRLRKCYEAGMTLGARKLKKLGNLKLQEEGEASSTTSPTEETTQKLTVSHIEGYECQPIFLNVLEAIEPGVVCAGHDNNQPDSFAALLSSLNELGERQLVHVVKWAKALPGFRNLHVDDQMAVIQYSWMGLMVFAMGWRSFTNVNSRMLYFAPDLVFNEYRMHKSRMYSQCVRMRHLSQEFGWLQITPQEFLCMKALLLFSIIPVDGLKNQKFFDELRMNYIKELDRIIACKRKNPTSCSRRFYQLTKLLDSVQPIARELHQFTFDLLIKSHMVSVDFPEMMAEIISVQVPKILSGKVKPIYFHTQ

As for `CCOc1ccc(NC(=O)CC(C)O)cc1` (stereo unspecified), the Potency result in test [1], in [2], in test [3], in test [4] and in [6] was “inactive” each time. For the same compound, the compound was classed as inactive in test [5].
In the case of `O=C(O)CCCCCCCC(=O)O`, the Potency entry in test [1], in [2], in test [3], in test [4] and in [6] was “inactive” each time. For the same compound, in [5], the call was inactive.
For `CC(=O)OCC(COC(C)=O)OC(C)=O`, the Potency result in test [1], in [3], in [4] and in test [6] was “inactive” throughout. In addition, the outcome in test [5] was inactive.
For the compound `O=C1CN(/N=C/c2ccc([N+](=O)[O-])o2)C(=O)N1`, the Potency result in test [1] was “inactive”. Besides, the Potency was 60.9 µM (active) in [2]; 54.3 µM (active) and 68.6 µM (active) in [3]; 60.9 µM (active) in [4]; 15.6 µM (active) and 54.3 µM (active) and 48.6 µM (active) in test [6].
With `Oc1ccc(/C=C/c2cc(O)cc(O)c2)cc1`, the Potency entry in test [1] and in [6] was “inactive” each time. In addition, the Potency in test [3] is 7.17 µM (active) and 15.5 µM (active) and 21.7 µM (active); in test [4], 9.02 µM (active) and 27.6 µM (active) and 30.6 µM (active); in test [7] it was 6.92 µM (active) and 2.73 µM (active). The outcome in [5] and in test [8] was inactive.
On to `NS(=O)(=O)c1cc(C(=O)O)c(NCc2ccco2)cc1Cl`, for which the Potency entry in test [1], in test [2], in test [3], in [4] and in [6] was “inactive” each time. In [5], the compound was classed as inactive.
`NC(=O)c1ccccc1O`: the Potency result in test [1], in [3], in test [4] and in [6] was “inactive” in each case. Also, the compound was classed as inactive in test [5].
On to `NC(N)=NC(=O)c1nc(Cl)c(N)nc1N`, for which the Potency entry in test [1], in test [3], in test [4] and in [6] was “inactive” throughout. In addition, the compound was called inactive in [5].
`C/C=C/c1ccc(OC)cc1`: the Potency entry in test [1], in test [3], in [4] and in test [6] was “inactive” in each case. Moreover, in [5], the result was inactive.
With `Cn1cc[nH]c1=S`, the Potency result in [1], in [3], in [4] and in test [6] was “inactive” throughout. For the same compound, the call in [5] was inactive.
For the compound `Nc1ccc(S(=O)(=O)Nc2nccs2)cc1`, the Potency result in test [1], in test [3], in test [4] and in test [6] was “inactive” in each case. The compound was called inactive in test [5].
For `O=C(O)CCCCC(=O)O`, the Potency entry in test [1] and in test [6] was “inactive” in each case. Besides, the call in [5] was inactive.
On to `O=C(O)c1[nH]n(-c2ccc(S(=O)(=O)O)cc2)c(=O)c1N=Nc1ccc(S(=O)(=O)O)cc1`, for which the Potency result in test [1], in test [3] and in test [4] was “inactive” in each case. The result in test [5] was inactive. Besides, in test [6], the Potency is 15 µM (active) and 61.3 µM (active) and 57.1 µM (active).
For the compound `CCCC(O)C(CC)CO` (stereo unspecified), the Potency entry in [1], in test [3], in test [4] and in test [6] was “inactive” throughout. Besides, the result in [5] was inactive.
Take `CC1(C)[C@@H]2CC[C@@]1(C)C(=O)C2`: the Potency entry in test [1] and in test [6] was “inactive” throughout. Also, the Potency in [3] was 4.73 µM (active) and inactive; in test [4], 2.98 µM (active) and inactive. Besides, the compound was called inactive in test [5].
For the compound `Nc1ccc(O)c(C(=O)O)c1`, the Potency entry in test [1], in test [3], in test [4] and in test [6] was “inactive” throughout. Further, in test [5], the call was inactive.
Regarding `NC(=O)NC1NC(=O)NC1=O` (stereo unspecified), the Potency entry in test [1], in test [3], in test [4] and in test [6] was “inactive” in each case. For the same compound, in [5], the outcome was inactive.
Turning to `OC(Cn1cncn1)(Cn1cncn1)c1ccc(F)cc1F`, the Potency result in test [1], in test [3], in test [4] and in [6] was “inactive” each time. Further, in [5], the outcome was inactive.
As to `Nc1ccn([C@H]2CC[C@@H](CO)O2)c(=O)n1`, the Potency result in [1] and in test [6] was “inactive” in each case. Moreover, the Potency is 24.3 µM (active) in [3]; 53.5 µM (active) and 24.3 µM (active) in test [4]. Also, in test [5], the outcome was inactive.
Turning to `Cc1cn([C@H]2C[C@H](N=[N+]=[N-])[C@@H](CO)O2)c(=O)[nH]c1=O`, the Potency result in test [1] and in test [6] was “inactive” in each case. Moreover, in [5], the compound was called inactive.
Take `O=C(O)c1cccc([N+](=O)[O-])c1`: the Potency entry in [1], in test [3], in test [4] and in test [6] was “inactive” throughout. In addition, the compound was called inactive in test [5].
With `N=C(N)c1ccc(OCCCCCOc2ccc(C(=N)N)cc2)cc1`, the Potency in [3] was 2.98 µM (active) and 2.16 µM (active) and 1.85 µM (active); in test [4] it was 2.66 µM (active) and 2.72 µM (active) and 1.65 µM (active). Further, the Potency result in [6] was “inactive”.
In the case of `CC(O)C(=O)O` (stereo unspecified), the Potency result in [1], in [3], in test [4] and in test [6] was “inactive” throughout. In test [5], the call was inactive.
Regarding `CCCC(CCC)C(=O)O`, the Potency result in [1], in test [3], in [4] and in test [6] was “inactive” in each case. In [5], the call was inactive.
As for `Cc1ccccc1C(OCCN(C)C)c1ccccc1` (stereo unspecified), the Potency entry in [1] and in test [6] was “inactive” each time. Further, the Potency entry in [3] is “inactive and 61.1 µM (active) and 54.5 µM (active)”; in [4] it was “inactive and 61.1 µM (active) and 68.6 µM (active)”. The call in test [5] was inactive.
On to `Nc1ccc(S(=O)(=O)c2ccc(N)cc2)cc1`, for which the Potency result in test [1], in test [3], in [4] and in test [6] was “inactive” each time. Also, in [5], the compound was called inactive.
Turning to `OCCc1ccccc1`, the Potency entry in test [1], in test [3], in [4] and in test [6] was “inactive” throughout. Further, in test [5], the outcome was inactive.
Regarding `CC(O)CO` (stereo unspecified), the Potency entry in test [1], in test [3] and in [6] was “inactive” in each case. In [4], the Potency result was “inactive and 61.1 µM (active)”. The compound was called inactive in test [5].
Regarding `O=c1cc[nH]c(=S)[nH]1`, the Potency entry in test [1], in [3], in test [4] and in [6] was “inactive” each time. Moreover, the compound was called inactive in test [5].
Regarding `CCCCC1C(=O)N(c2ccccc2)N(c2ccccc2)C1=O`, the Potency entry in test [1], in test [3], in test [4] and in [6] was “inactive” each time. Besides, in [5], the result was inactive.
As for `O=C(c1ccccc1)c1ccccc1`, the Potency result in [1] and in test [6] was “inactive” throughout. Besides, the outcome in test [5], in test [9], in test [10] and in [8] was inactive.
With `O=C(O)CCC(=O)O`, the Potency result in test [1], in test [3], in test [4] and in test [6] was “inactive” in each case. Besides, the compound was called inactive in test [5].
As for `CCCCCCCCCCCCCCCC(=O)O`, the Potency result in test [1], in test [3], in test [4] and in test [6] was “inactive” in each case. In addition, in [5], the call was inactive.
`CCC1(c2ccccc2)C(=O)NCNC1=O`: the Potency result in test [1] and in test [6] was “inactive” each time. Besides, the call in test [5] was inactive.
Turning to `CNC[C@H](O)c1cccc(O)c1`, the Potency result in test [1], in [3], in test [4] and in test [6] was “inactive” throughout. In addition, the result in test [5] was inactive.
Consider `Cn1c(=O)c2[nH]cnc2n(C)c1=O`, for which the Potency result in [1] and in [6] was “inactive” each time. The compound was classed as inactive in [5].
Regarding `O=C(O)c1cccnc1`, the Potency entry in test [1], in test [3], in test [4] and in test [6] was “inactive” throughout. In test [5], the outcome was inactive.
For the compound `NC(N)=O`, the Potency result in test [1] and in test [6] was “inactive” in each case. In addition, the Potency result in [3] was “inactive and 17.2 µM (active)”; in [4], “inactive and 21.7 µM (active)”. Also, the compound was called inactive in test [5].
Regarding `O=S(=O)(O)c1ccc2cc(O)ccc2c1`, the Potency result in test [1], in test [3], in [4] and in [6] was “inactive” in each case. Besides, the result in [5] was inactive.
In the case of `CC(O)CN(CCN(CC(C)O)CC(C)O)CC(C)O` (stereo unspecified), the Potency result in test [1], in test [3], in test [4] and in [6] was “inactive” throughout. Also, the result in test [5] was inactive.
Consider `NC(=O)c1cnccn1`, for which the Potency entry in test [1], in test [3], in [4] and in [6] was “inactive” each time. Further, the result in test [5] was inactive.
`Cc1cc(=O)[nH]c(=S)[nH]1`: the Potency entry in [1], in test [3], in test [4] and in test [6] was “inactive” each time. The compound was called inactive in test [5].

For the origin of these results see PubChem BioAssay (Tox21).
